# TDP1 cell CPT: qHTS for Inhibitors of human tyrosyl-DNA phosphodiesterase 1 (TDP1): qHTS in cells in presence of CPT; chicken DT40 Tdp1-/-;hTDP1 cells + 20 nM CPT, ATP luminescence, 48 h; Potency, µM (highest dose often 46.2 µM), usual class: inhibitors; actives 12% (n = 420,000); AID 686979, 2013; further: nearly all actives have a fitted effect of over 55% in size
#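 Chicken DT40 Tdp1-/- cells complemented with human TDP1, 400 cells/well, exposed to compounds plus 20 nM camptothecin for at least 48 h at 37 C; viability read as ATP content by CellTiter-Glo luminescence.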
# DT40 TDP1 no CPT: qHTS for Inhibitors of human tyrosyl-DNA phosphodiesterase 1 (TDP1): qHTS in cells in absence of CPT; DT40 Tdp1-/- hTDP1 cells, no CPT, ATP luminescence, 48 h; Potency, µM (series often up to 46.2 µM), usual class: inhibitors; actives 15% (n = 420,000); AID 686978, 2013; further: nearly all actives have a fitted effect of over 55% in size
#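 Growth kinetics read by CellTiter-Glo luminescence after ≥48 hr at 37 °C. Cells: DT40 Tdp1-/- stably carrying human TDP1, 400 per well, compound exposure in the absence of CPT (DMSO vehicle).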
# TDP1 block: qHTS Assay for Inhibitors of Tyrosyl-DNA Phosphodiesterase (TDP1); actives 0.28% (n = 350,000); Tyrosyl-DNA phosphodiesterase 1 (Homo sapiens), Q9NUW8; AID 485290, 2010; recombinant TDP1, AlphaScreen DNA substrate cleavage; Potency, µM (top dose mostly 130 µM), most hits filed as inhibitors; further: nearly all actives have a fitted effect of over 40% in size
# Target sequence (Q9NUW8 whole entry, looked up): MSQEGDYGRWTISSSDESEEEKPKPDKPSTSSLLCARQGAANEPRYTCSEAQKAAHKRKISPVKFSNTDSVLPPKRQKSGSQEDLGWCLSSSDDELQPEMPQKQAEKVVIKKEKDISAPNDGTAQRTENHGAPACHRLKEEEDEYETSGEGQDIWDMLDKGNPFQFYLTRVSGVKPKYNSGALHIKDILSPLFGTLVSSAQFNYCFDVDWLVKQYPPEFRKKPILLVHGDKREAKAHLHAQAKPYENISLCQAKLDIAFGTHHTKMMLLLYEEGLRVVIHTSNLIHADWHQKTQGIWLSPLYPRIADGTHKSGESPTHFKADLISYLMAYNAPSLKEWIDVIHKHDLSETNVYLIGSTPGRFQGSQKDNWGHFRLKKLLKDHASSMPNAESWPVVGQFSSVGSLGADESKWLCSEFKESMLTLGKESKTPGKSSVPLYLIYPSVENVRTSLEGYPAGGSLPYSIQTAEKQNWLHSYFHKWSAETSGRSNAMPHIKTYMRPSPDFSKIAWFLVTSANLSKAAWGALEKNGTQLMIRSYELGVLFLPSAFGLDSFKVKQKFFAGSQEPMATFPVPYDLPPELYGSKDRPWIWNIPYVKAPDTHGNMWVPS
#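 Recombinant human Tdp1 (E. coli-expressed, 1 nM final) preincubated with compounds 15 min at room temperature, then 5'-biotin/3'-phosphotyrosine-FITC DNA substrate (15 nM final) added for 5 min. AlphaScreen beads (10 ug/ml final) added 10 min; cleavage lowers signal.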
# VP16 counter: VP16 counterscreen qHTS for inhibitors of ROR gamma transcriptional activity. actives 3.5% (n = 310,000). AID 2546, 2010. Potency, µM (titrated, usually from 53.6 µM), hits mostly inhibitors. Drosophila S2 Gal4-VP16 UAS-luciferase, luminescence, 20 h;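 further: Gal4-VP16 expression switched on by copper sulfate through the metallothionein promoter; nearly all actives have a fitted effect of over 50% in size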
# RORg inh: qHTS for inhibitors of ROR gamma transcriptional activity; Nuclear receptor ROR-gamma (Mus musculus), P51450; Drosophila S2 Gal4-RORgamma UAS-luciferase reporter, 20 h; Potency, µM (highest dose often 53.6 µM), usual class: inhibitors; actives 5.4% (n = 310,000); AID 2551, 2010; further: nearly all actives have a fitted effect of over 60% in size
#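 Luciferase reporter read in Schneider cells carrying Gal4-RORγ (mouse) and UAS-Photinus luciferase; cells given compound 1 h before 700 uM copper sulfate induction, then incubated 20 h at ambient temperature.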
# A number is an active result; 0 = inactive; ? = inconclusive; - = not tested or not shown; [ ] = remark or other dose. Compounds with a hit are over-represented: about 19% of the library has one in this group of screens. The call rests on the fitted dose curve; in most records, active means well fitted curve in the direction sought with a large enough effect; inconclusive means small, poorly fitted or top-dose-only effect, or another doubt; inactive means no such curve, though single readings can be large; an effect the other way counts as inactive or inconclusive.
SMILES,TDP1 cell CPT,DT40 TDP1 no CPT,TDP1 block,VP16 counter,RORg inh
CCCCNC(=O)c1oc2ccc(S(=O)(=O)N3CCCC3)cc2c1C,?,?,-,0,0
Cc1ccc(-c2nc3cccnc3o2)cc1NC(=O)COc1ccc(C(C)(C)C)cc1,14.6µM,9.2µM,0,?,0
CN(C)CCNS(=O)(=O)c1ccc2c3c(cccc13)C(=O)N2,0,?,-,0,0[1.91 µM]
CCC1(C)Cc2ccccc2-c2nc(SCC(N)=O)[nH]c(=O)c21 (configuration not stated),0,0,-,0,0
CC(C)C1Cc2c(sc(NC(=S)NC(=O)c3ccccc3)c2C#N)CO1 (configuration not stated),0,0,0,?,5.6µM
CC(=O)c1ccc(OCc2ccc(C(=O)c3ccccc3)cc2)cc1,10µM,8.2µM,0,?,?
CC(NC(=O)C1CCN(C(=O)c2ccc(-n3ccc4ccccc43)s2)CC1)c1ccccc1 (configuration not stated),?,18µM,0,-,-
Cc1ccsc1/C=N/NC(=O)CNC(=O)c1ccc(S(=O)(=O)N(C)C)cc1,0,0,0,0,0
CCS(=O)(=O)N1CCN(c2nc(-c3ccccc3)cs2)CC1,0,0,0,0,0
COc1cccc(N2CCN(C(=O)c3cc(C)oc3C)CC2)c1,12µM,13µM,0,-,-
COc1ccc([N+](=O)[O-])cc1N(CC(O)CN1CCOCC1)S(=O)(=O)c1ccccc1 (configuration not stated),?,0,0,0,0
O=C1CSC2(C(=O)N(Cc3ccccc3)c3ccccc32)N1c1ccc(Cl)cc1 (configuration not stated),16µM,21µM,0,-,-
Cc1[nH]c2ccccc2c(=O)c1C(=O)/C=C/c1ccccc1,5.2µM,2.3µM,-,5.6µM,5.6µM
Cc1ccc(NC(=O)CSc2nc(N)c3cc4c(nc3n2)CCCC4)cc1,16µM,?,0,0,?
COc1ccc(C(=O)NCC(c2ccc3c(c2)OCO3)N2CCN(C)CC2)cc1 (configuration not stated),0,0,0,-,-
CC(=O)c1c(C)[nH]c(C(=O)COC(=O)c2cc(C)oc2C)c1C,?,2.59µM,0,-,-
COc1ccc(-c2nc3cnc(N4CCN(C)CC4)nc3n(CCC#N)c2=O)cc1,0,23µM,-,0,0
COC(=O)N[C@@H](/C=C/c1ccccc1)[C@@H](C)[N+](=O)[O-],-,-,-,0,0
Cc1cccc2cc(CN(Cc3ccccc3)C(=O)c3cccc(F)c3)c(Cl)nc12,29.1µM,?,0,0,0
COc1cccc(-c2nc(N3CCN(c4ccccc4)CC3)c3ccccc3n2)c1O,?,16.4µM,0,0,0
CCOCCCNS(=O)(=O)c1ccc(NC(=O)c2ccccc2)cc1,?,?,0,0,?
CC(C)Cn1c(N)c(C(=O)COC(=O)c2c(F)cccc2F)c(=O)n(C)c1=O,0,0,0,0,?
CN(C)c1ccc(/C=N/N2C(=S)SC(C)(C)C2N(O)C(=O)Nc2ccc([N+](=O)[O-])cc2)cc1 (configuration not stated),?,?,0,0,7.9µM
COc1cccc(CNc2nc3cc(-c4cccc(Cl)c4)sc3c(=O)n2C)c1,0,0,-,-,-
Cc1ccc(NC(=O)c2oc3ccccc3c2NC(=O)c2ccccc2C)cc1,?,?,0,-,-
O=C(C(=O)c1cc(Br)ccc1O)c1cc(Br)ccc1O,?,23µM,-,-,-
CC(=O)c1cccc(NS(=O)(=O)c2c(C)n[nH]c2C)c1,0,0,0,0,0
CCC(C)(C)C(=O)Nc1ncc(S(=O)(=O)c2ccc([N+](=O)[O-])cc2)s1,?,?,0,0,0
CCOc1ccccc1NC(=S)NCc1cccn1C,0,0,0,20µM,11µM
COc1cccc(N(C(=O)CNC(=O)c2ccco2)C(C(=O)NC2CCCC2)c2ccco2)c1 (configuration not stated),0,0,-,0,0

# High-throughput results from PubChem BioAssay.
